Sampled rows, rich in hits. Any-hit rate of the full collection: about 5.8%.
PINK1 modulator: changes PINK1 expression. PINK1 immunofluorescence, high-content cytometry, 24 h. Potency, µM (series often up to 76.6 µM), without a hit: top-dose activation (PINK1 increase), actives largely listed as activators. 410,000 compounds, 0.2% hits; active = well fitted activation curve with a large enough effect; inconclusive = small, poorly fitted or top-dose-only effect; cell line not stated here; also: % of control where 0% means no effect; nearly all actives have a fitted effect of over 65% in size
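Stable cell line, 250 cells/well, 12 h attachment; compounds pinned at 5 concentrations, 24 h; CCCP control. Fixed with nuclear dye, primary antibodies 12 h at 10 degrees C, secondary plus cell stain; laser-scanning cytometer read.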
MCF10A rerep: induces DNA re-replication in MCF 10a normal breast cells. 350,000 compounds, 2.9% hits. MCF 10A DNA re-replication, Hoechst nuclear intensity, 48 h. Potency, µM (titrated, usually from 46.1 µM), without a hit: at the top dose activity, positive = re-replication, actives largely listed as activators; also: % of control where 0% means no effect; nearly all actives have a fitted effect of over 50% in size
12-LOX inh: ALOX12 (human) lipoxygenase inhibition. P18054. purified 12hLO, xylenol orange hydroperoxide absorbance. Potency, µM (titrated, usually from 108 µM), for the others: top-dose activity change, negative = inhibition, usual class: inhibitors. 580,000 compounds, 1.1% hits; also: % is scaled to controls: 0 for no effect and ±100 for the full control effect
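Purified human 12hLO (150 nM final) in 25 mM Hepes, 0.01% Triton X-100, pH 7.0 was preincubated 15 min at room temperature with compound. Then 40 uM arachidonic acid was added, 30 min. Hydroperoxide was read by Fe-XO absorbance ratio 573/405 nm.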
KB-3-1 tox: kills parental KB-3-1 adenocarcinoma cells. AID 1347075. 400,000 compounds, 1.4% hits. KB-3-1 viability, CellTiter-Glo ATP luminescence, 72 h. Potency, µM (series often up to 46.1 µM), usual class: cytotoxic; also: % is scaled to controls: 0 for no effect and ±100 for the full control effect; nearly all actives have a fitted effect of over 60% in size
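Parental KB-3-1 adenocarcinoma cells in phenol-red-free DMEM with 10% FBS were pin-treated with compounds at several concentrations, incubated 72 h at 37 °C, and viability read by CellTiter-Glo luminescence; concentration-effect curves were fitted after normalization.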
KB-V1 MDR tox: KB-V1 MDR subline cytotoxicity; 400,000 compounds, 3.4% hits; KB-V1 MDR cells viability, CellTiter-Glo, 72 h; Potency, µM (top dose mostly 46.1 µM), most hits filed as cytotoxic; also: % is scaled to controls: 0 for no effect and ±100 for the full control effect; nearly all actives have a fitted effect of over 60% in size
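In this primary screen, KB-V1 cells overexpressing P-gp are incubated with library compounds (lowest to highest concentration) for 72 h at 37 degrees C before a luminescent ATP viability read.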
SW480 rereplic: DNA re-replication induction in SW480 cells; SW480 DNA re-replication, Hoechst DNA content imaging, 48 h; 340,000 compounds, 1.8% hits; Potency, µM (top dose mostly 46.1 µM), without a hit: top-dose re-replication activation, actives largely listed as activators; also: % of control where 0% means no effect; nearly all actives have a fitted effect of over 55% in size
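Readout is total intensity of Hoechst-stained nuclei, excited at 405 nm and collected at 500-530 nm. Compound treatment lasted 48 hr at 37 C in 5% CO2 before staining.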
* hit, by the source's call; i = inactive; ? = inconclusive; / = not tested or not shown; [ ] = dose if it differs, or a comment. Unless noted, calls follow the shape of the dose curve; as a rule, active = well fitted curve in the direction sought with a large enough effect; inconclusive = small, poorly fitted or top-dose-only effect, or another doubt; inactive = no such curve, though single readings can be large; an effect the other way counts as inactive or inconclusive. Potency is read from the fitted curve at half-maximal effect.

SMILES	PINK1 modulator	MCF10A rerep	12-LOX inh	KB-3-1 tox	KB-V1 MDR tox	SW480 rereplic
N#Cc1cccc(/C=C2\CCOc3cc(Br)ccc3C2=O)c1	/	/	4%	/	/	/
O=C(N/N=C/c1cccs1)c1cccc(Br)c1	/	/	27%	/	/	/
CSc1ccccc1C(=O)Nc1nc(-c2nc3ccccc3s2)cs1	/	/	-17%	/	/	/
O=C(O)c1ccccc1C(=O)OCCCC(F)(F)C(F)(F)F	/	/	-49%	/	/	/
COc1ccc(CNC(=O)C2CC(c3cccc([N+](=O)[O-])c3)=NO2)cc1 (stereo unspecified)	1%	9.2µM*	-1%	i	i	0%
Cc1cc(Cl)ccc1OCC(=O)OCC(=O)Nc1ccccc1	/	/	-7%	/	/	/
CCc1ccc(NC(=S)NNC(=O)c2ccccc2OC(F)F)cc1	/	?	/	/	/	24%
CCCCOc1ccccc1NC(=O)Cn1c(-c2nonc2N)nc2ccccc21	8%	0.79µM*	-7%	4.6µM*	1.8µM*	?
CC1SC2(NC1=O)C1CC3CC2CC(O)(C3)C1 (stereo unspecified)	/	/	2%	/	/	/
O=S(=O)(c1ccc(N2CCCC2c2nc3ccccc3s2)nc1)N1CCOCC1 (stereo unspecified)	3%	4%	63%	i	8.2µM*	-1%
O=C(O)c1ccc(S(=O)(=O)N2CCCc3ccccc32)cc1	2%	-1%	6%	i	i	-28%
CCOc1ccc(S(=O)(=O)N2CC(=O)Nc3ccccc32)cc1	5%	?	70%	?	?	15µM*
O=c1c2cnc(N3CCCCC3)nc2ccn1-c1ccc(F)cc1	/	/	16%	/	/	/
S=C(NCCc1ccccc1)N1CCN(Cc2ccc(Cl)c(Cl)c2)CC1	3%	-1%	1%	?	i	13%
COc1cc(OC)c(C(=O)OCC(=O)Nc2ccccc2C(C)=O)cc1OC	/	/	33%	/	/	/
O=c1oc2ccccc2cc1-c1nc2c(s1)CCCC2	27%[38.3 µM]	1.2µM*	19%	?	?	1.2µM*
O=C(Nc1ccccn1)c1cc(-c2ccco2)nc2ccccc12	/	/	40µM*	/	/	/
O=C1c2ccccc2-c2nnc(-c3ccccc3)cc21	3%	6%	1%	?	?	-3%
COc1cccc(NC(=O)CN(C)C(=O)/C=C/c2cn(Cc3ccccc3)nc2-c2cccnc2)c1	2%	?	-12%	i	i	15µM*
Cc1ccc(C)c(NC(=O)CSc2nnc(-c3ccccc3)o2)c1	2%	-4%	i	i	i	-9%
COc1cc(/C=C2\SC(=Nc3ccc(O)cc3)NC2=O)cc(OC)c1OC	10%	?	-2%	4.6µM*	i	3.3µM*
Nc1c(Cl)ncnc1N/N=C/c1cccnc1	0%	3.7µM*	?	i	i	-57%
COc1cc(CC(=O)Nc2cc(S(=O)(=O)N3CCCCC3)ccc2C)cc(OC)c1OC	/	/	22µM*	/	/	/
CC(C(=O)N=Nc1c(O)[nH]c2ccccc12)n1cnc2ccccc2c1=O (stereo unspecified)	1%	?	-16%	i	18µM*	?
CC1CCCCN1S(=O)(=O)c1ccc(C(=O)Nc2nnc(-c3ccccc3Cl)o2)cc1 (stereo unspecified)	0%	?	13%	?	16µM*	23%
Cc1nnc(Sc2nc3ccccc3o2)c2ccccc12	-1%	13µM*	?	?	i	?
CC(C)c1ccc2c(c1)-c1ccccc1S(=O)(=O)N2CC(=O)NCc1cccnc1	/	/	9%	/	/	/
COC(=O)c1c(N)n(CCCN2CCOCC2)c2nc3ccccc3nc12	2%	?	0%	i	i	?
